Targets with a hit are over-represented here; the source holds about 8,800 in all. About 0.5% of all pairs of compound and target were hits.
How the values were obtained:
Test in all cases: log2 fold change, soluble protein after heating vs DMSO (PISA); higher = thermal stabilisation; K562 lysate, 10 uM; active = over 0.2 and 3.5 SD of the protein, either way, in both replicates (recomputed)
[1] = compound: C1=CC=C(C=C1)[C@H](COC2=CC3=C(C=C2)NC(=O)N3)NC(=O)C4=CC=CN(C4=O)CC5=CC(=C(C=C5)F)F
Summary of the method: (§1)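 Pellets of K562 cells were dounce-homogenised in PBS pH 7.4 with 1 mM MgCl2, and the crude extract was held at 1 mg/mL protein for a 30 min treatment with 10 μM compound. Aliquots were heated for 3 min over 48°C-58°C and pooled before NP-40 was added to 0.5% at 4°C. The supernatant from 21,000xg for 90 min was quantified by TMTpro 16plex LC-MS/MS with channel sums equalised. Values are reported from duplicates as log-two fold change in thermal stability relative to solvent controls.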

[2] = compound: CC1=C(SC2=C1C(=N[C@H](C3=NN=C(N32)C)CC(=O)N)C4=CC=C(C=C4)Cl)C
Summary of the method: as §1

[3] = compound: CC1=C2C(=CC=C1)N=C(N(C2=O)C3=CC=CC=C3C)CN4C=NC5=C(N=CN=C54)N
Summary of the method: as §1

[4] = compound: Cc1sc2c(c1C)C(c1ccc(Cl)cc1)=N[C@@H](CC(=O)OC(C)(C)C)c1nnc(C)n1-2
Summary of the method: as §1

[5] = compound: c1ccc([C@@H]2C[C@H]2NC2CCNCC2)cc1
Summary of the method: as §1

Measured: log2 fold change

DICER1 (UniProt Q9UPY3)
UniProt Q9UPY3, sequence (Q9UPY3 whole entry, looked up): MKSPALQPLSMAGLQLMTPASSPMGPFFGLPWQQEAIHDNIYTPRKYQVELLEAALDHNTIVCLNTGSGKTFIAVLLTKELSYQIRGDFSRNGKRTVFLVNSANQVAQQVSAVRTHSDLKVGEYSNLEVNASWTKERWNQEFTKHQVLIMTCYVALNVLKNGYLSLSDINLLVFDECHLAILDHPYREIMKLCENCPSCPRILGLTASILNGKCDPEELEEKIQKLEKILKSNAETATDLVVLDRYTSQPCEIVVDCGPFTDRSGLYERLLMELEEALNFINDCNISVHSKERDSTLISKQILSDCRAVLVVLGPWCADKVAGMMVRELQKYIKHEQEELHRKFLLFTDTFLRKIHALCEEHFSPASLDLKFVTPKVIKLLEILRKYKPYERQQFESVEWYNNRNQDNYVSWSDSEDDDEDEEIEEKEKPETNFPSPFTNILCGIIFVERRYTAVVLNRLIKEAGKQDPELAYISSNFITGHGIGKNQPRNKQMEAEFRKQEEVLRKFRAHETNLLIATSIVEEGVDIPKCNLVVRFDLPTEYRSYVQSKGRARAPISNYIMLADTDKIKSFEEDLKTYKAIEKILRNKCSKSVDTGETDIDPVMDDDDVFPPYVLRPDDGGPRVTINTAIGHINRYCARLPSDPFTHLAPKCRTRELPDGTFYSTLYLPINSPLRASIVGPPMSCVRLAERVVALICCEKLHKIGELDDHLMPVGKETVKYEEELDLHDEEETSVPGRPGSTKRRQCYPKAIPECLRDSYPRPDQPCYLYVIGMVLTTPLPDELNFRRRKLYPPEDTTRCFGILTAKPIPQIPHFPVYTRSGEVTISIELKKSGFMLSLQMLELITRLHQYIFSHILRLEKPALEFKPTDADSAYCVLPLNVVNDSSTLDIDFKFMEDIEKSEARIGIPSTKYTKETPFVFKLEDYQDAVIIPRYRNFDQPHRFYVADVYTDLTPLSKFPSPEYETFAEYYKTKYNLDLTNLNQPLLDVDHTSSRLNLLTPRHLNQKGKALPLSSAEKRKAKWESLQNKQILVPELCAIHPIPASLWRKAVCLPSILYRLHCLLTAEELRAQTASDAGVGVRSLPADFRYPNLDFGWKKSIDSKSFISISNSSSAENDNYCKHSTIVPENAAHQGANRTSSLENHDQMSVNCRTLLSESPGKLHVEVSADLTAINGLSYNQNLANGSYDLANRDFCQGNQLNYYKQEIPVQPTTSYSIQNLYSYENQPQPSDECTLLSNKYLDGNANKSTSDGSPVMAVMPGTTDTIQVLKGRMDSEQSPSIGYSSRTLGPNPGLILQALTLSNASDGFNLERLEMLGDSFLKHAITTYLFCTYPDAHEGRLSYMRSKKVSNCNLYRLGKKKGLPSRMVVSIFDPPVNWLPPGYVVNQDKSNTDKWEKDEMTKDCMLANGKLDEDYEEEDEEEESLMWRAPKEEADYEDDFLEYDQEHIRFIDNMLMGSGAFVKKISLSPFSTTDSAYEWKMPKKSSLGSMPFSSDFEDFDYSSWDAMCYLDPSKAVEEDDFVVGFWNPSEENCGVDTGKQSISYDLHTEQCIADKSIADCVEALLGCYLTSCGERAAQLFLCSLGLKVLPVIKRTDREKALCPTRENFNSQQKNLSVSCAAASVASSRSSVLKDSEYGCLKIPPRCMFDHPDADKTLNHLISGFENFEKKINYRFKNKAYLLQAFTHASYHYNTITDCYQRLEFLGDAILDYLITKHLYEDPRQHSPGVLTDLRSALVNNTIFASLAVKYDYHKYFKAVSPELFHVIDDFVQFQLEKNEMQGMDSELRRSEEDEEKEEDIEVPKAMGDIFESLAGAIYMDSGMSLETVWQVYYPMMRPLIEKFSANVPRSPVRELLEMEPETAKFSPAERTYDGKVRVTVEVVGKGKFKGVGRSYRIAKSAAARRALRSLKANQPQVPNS
inactive: [1] 0.028 | [2] 0.006 | [3] 0.045 | [4] 0.029 | [5] -0.038

CKM (UniProt P06732)
inactive: [1] 0.008 | [2] -0.027 | [3] -0.109 | [4] -0.169 | [5] 0

DHRS11 (UniProt Q6UWP2)
inactive: [1] -0.004 | [2] 0.012 | [3] 0.018 | [4] 0.013 | [5] 0.014

CNOT4 isoform 9 (UniProt O95628)
inactive: [1] -0.173 | [2] 0.081 | [3] -0.014 | [4] -0.066 | [5] -0.551

DFFB (UniProt O76075)
UniProt O76075, sequence (O76075 whole entry, looked up): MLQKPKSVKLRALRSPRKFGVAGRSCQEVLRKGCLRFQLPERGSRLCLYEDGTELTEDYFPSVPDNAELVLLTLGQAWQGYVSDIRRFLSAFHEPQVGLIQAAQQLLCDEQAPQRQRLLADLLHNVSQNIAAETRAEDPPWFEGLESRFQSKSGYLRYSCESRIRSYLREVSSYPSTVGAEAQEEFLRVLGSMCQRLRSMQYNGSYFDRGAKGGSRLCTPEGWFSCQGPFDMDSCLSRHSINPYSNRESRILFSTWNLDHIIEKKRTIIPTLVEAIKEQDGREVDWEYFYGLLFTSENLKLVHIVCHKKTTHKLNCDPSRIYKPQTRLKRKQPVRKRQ
inactive: [1] 0.06 | [2] -0.057 | [3] 0.061 | [4] -0.032 | [5] 0.081

CINP isoform 3 (UniProt Q9BW66)
inactive: [1] -0.016 | [2] -0.042 | [3] 0.039 | [4] -0.157 | [5] -0.145

CLASP2 isoform 3 (UniProt O75122)
UniProt O75122, sequence (O75122 whole entry, looked up): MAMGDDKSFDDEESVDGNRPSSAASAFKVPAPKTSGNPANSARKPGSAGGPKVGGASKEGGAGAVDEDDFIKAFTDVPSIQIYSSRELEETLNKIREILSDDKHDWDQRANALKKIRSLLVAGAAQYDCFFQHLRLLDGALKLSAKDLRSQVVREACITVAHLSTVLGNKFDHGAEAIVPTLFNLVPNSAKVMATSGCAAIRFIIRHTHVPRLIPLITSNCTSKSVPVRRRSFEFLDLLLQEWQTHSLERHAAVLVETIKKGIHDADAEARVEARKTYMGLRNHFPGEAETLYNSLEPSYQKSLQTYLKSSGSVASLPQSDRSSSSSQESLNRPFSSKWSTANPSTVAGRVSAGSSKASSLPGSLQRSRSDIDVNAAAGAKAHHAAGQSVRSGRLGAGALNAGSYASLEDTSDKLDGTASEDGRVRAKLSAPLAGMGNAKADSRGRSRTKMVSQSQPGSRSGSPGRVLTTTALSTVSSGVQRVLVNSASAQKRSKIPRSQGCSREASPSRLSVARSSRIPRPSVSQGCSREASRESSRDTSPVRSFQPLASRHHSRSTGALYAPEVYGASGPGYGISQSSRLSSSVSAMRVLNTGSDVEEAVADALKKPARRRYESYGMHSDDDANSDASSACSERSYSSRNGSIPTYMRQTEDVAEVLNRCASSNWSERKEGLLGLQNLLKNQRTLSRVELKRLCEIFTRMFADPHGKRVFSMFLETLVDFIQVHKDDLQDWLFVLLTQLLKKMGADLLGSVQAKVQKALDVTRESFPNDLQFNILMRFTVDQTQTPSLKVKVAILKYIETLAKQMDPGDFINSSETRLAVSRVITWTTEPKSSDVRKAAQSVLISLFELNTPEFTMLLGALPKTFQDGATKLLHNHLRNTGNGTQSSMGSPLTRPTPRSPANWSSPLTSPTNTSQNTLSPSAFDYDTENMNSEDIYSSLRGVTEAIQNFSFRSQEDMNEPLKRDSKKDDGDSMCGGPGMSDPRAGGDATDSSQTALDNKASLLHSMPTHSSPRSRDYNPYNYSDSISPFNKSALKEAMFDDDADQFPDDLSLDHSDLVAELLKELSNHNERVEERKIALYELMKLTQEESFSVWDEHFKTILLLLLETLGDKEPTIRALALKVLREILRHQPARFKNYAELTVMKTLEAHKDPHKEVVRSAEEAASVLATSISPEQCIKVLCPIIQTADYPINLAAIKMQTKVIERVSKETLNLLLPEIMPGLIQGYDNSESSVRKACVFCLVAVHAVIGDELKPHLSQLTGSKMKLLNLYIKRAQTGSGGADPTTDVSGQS
inactive: [1] 0.002 | [2] -0.028 | [3] 0.079 | [4] -0.003 | [5] -0.061

DNAH5 (UniProt Q8TE73)
inactive: [1] -0.019 | [2] 0.018 | [3] 0.007 | [4] -0.087 | [5] -0.216

CNST (UniProt Q6PJW8)
UniProt Q6PJW8, sequence (Q6PJW8 whole entry, looked up): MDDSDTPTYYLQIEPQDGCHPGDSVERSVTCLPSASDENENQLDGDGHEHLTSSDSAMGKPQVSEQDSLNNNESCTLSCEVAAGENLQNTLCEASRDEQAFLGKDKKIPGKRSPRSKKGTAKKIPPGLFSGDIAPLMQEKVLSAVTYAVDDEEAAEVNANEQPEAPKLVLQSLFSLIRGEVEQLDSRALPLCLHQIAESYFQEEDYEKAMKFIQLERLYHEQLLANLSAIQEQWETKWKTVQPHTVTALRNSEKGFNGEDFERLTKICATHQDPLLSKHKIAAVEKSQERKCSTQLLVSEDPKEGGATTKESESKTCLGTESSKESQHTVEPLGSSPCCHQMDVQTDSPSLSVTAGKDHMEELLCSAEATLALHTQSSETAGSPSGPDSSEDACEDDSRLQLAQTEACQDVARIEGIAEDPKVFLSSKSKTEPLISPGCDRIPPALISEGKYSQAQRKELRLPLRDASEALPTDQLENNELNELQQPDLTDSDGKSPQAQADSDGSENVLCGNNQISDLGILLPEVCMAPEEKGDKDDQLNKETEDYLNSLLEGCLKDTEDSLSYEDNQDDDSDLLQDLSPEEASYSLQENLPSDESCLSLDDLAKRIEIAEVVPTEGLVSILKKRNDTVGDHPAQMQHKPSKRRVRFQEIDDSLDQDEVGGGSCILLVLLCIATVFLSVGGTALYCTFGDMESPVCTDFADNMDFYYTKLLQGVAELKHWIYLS
inactive: [1] 0.041 | [2] 0.019 | [3] -0.018 | [4] 0.004 | [5] -0.031

CNP (UniProt P09543)
inactive: [1] -0.022 | [2] 0.001 | [3] 0.036 | [4] 0.016 | [5] 0.021

CMIP (UniProt Q8IY22)
UniProt Q8IY22, sequence (Q8IY22 whole entry, looked up): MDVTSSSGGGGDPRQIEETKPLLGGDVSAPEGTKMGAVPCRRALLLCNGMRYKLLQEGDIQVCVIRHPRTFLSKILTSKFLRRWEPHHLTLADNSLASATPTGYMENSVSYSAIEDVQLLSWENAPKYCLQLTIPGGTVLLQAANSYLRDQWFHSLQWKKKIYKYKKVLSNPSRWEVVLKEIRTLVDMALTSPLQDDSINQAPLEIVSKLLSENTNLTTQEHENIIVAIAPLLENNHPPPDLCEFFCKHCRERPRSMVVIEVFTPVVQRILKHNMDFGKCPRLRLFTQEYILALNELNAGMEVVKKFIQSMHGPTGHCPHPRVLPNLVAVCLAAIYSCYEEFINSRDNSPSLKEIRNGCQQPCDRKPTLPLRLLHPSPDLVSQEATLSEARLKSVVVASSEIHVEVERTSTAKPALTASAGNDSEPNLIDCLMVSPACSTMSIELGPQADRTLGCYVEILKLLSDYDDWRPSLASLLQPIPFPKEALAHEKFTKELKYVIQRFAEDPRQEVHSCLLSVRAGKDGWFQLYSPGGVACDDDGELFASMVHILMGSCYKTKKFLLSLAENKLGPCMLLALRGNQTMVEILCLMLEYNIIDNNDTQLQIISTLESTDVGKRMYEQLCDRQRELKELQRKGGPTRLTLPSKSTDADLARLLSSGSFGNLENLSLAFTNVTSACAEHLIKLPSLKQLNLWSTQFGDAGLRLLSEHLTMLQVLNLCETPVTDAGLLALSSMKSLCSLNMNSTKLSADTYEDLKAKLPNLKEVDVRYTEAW
inactive: [1] -0.012 | [2] -0.006 | [3] -0.002 | [4] -0.029 | [5] 0.032

CLASP1 (UniProt Q7Z460)
inactive: [1] -0.019 | [2] 0.011 | [3] 0.022 | [4] -0.026 | [5] -0.007

CKS1B (UniProt P61024)
inactive: [1] 0.017 | [2] -0.074 | [3] -0.058 | [4] 0.108 | [5] 0.194

CMTM3 (UniProt Q96MX0)
inactive: [1] 0.058 | [2] -0.097 | [3] -0.018 | [4] 0.015 | [5] -0.024

CSTB (UniProt P04080)
inactive: [1] -0.031 | [2] -0.018 | [3] -0.032 | [4] -0.071 | [5] -0.146

DARS (UniProt P14868)
inactive: [1] -0.01 | [2] 0.001 | [3] 0.037 | [4] 0.043 | [5] 0.025

CUX1 isoform 3 (UniProt P39880)
inactive: [1] -0.001 | [2] 0.024 | [3] 0.031 | [4] 0.025 | [5] 0.03

COQ8A (UniProt Q8NI60)
inactive: [1] 0.048 | [2] 0.065 | [3] 0.03 | [4] 0.007 | [5] 0

COL6A5 (UniProt A8TX70)
inactive: [1] 0.025 | [2] 0.052 | [3] 0.089 | [4] -0.061 | [5] -0.545

DHRS3 (UniProt O75911)
inactive: [1] 0.073 | [2] 0.064 | [3] -0.091 | [4] 0.018 | [5] -0.004

CSK (UniProt P41240)
inactive: [1] -0.039 | [2] -0.049 | [3] -0.019 | [4] -0.057 | [5] -0.037

DERA (UniProt Q9Y315)
inactive: [1] 0.025 | [2] 0.012 | [3] -0.051 | [4] 0.061 | [5] 0.209

CYP24A1 (UniProt Q07973)
inactive: [1] 0.02 | [2] 0.142 | [3] 0.096 | [4] -0.136 | [5] -0.262

DIAPH3 (UniProt Q9NSV4)
inactive: [1] -0.09 | [2] 0.017 | [3] -0.035 | [4] 0.099 | [5] 0.195

Reference: the supplement of paper PMC10849652
